# Screens from PubChem BioAssay.
# ERp5 block: inhibitors of ERp5-driven insulin aggregation, primary screen, biochemical, turbidity, absorbance 650 nm, single point; Protein disulfide-isomerase A6 (Homo sapiens), Q15084; 90 min; inhibition, % at 9.99 µM; 0.05% of 350,000 active;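 active = mean replicate inhibition above about 25%, with every replicate also reaching it, limit read from the data, passing the limit was not always enough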
# PDI inh: inhibitors of human PDI, primary screen, biochemical, turbidity, single point, plate reader | Protein disulfide-isomerase (Homo sapiens), P07237 | 0.052% of 350,000 active | inhibition, % at 10 µM | PDI insulin aggregation turbidity, A650, 90 min;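 active = mean inhibition across replicates of 30% or more, whatever share of single replicates reach that level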
# ARNT-TACC3 inh: disruptors of ARNT/TACC3 protein interaction, primary screen, biochemical, AlphaScreen, single concentration; Transforming acidic coiled-coil-containing protein 3 (Homo sapiens), Q9Y6A5; AlphaScreen His-ARNT PAS-B/GST-TACC3 binding, luminescence; TACC3 fragment carries E629A point mutation; inhibition, % at 9.99 µM; 0.66% of 390,000 active; AID 623870, 2012;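 active = mean inhibition of replicates at least 50% and at least half of replicates each reaching 50%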;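 note: 0% = complete ARNT plus TACC3 wells and 100% = ARNT alone without TACC3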
# CendR NRP1 mod: modulators of CendR peptide binding to NRP-1, primary screen, biochemical, fluorescence polarization, uHTS | Neuropilin-1 (Homo sapiens), O14786 | FAM-RPARPAR peptide binding to NRP-1 | inhibition, % at 25 µM | 0.85% of 360,000 active;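 active = inhibition or corrected inhibition above about 18%, plus a signal ratio from 0.5 to 1.5, limit read from the data, passing the limit was not always enough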
# PglD DTNB: C. jejuni PglD acetyltransferase inhibitors, primary screen, biochemical, DTNB colorimetric, single point. UDP-N-acetylbacillosamine N-acetyltransferase PglD (Campylobacter jejuni). purified PglD enzyme, DTNB colorimetric CoA detection. inhibition, % at 12.5 µM. 0.098% of 360,000 active. AID 602405, 2012; in the data active = inhibition above about 16%, passing the limit was not always enough
# ALR H2O2 inh: inhibitors of human ALR sulfhydryl oxidase, primary screen, biochemical, H2O2 detection, HRP-luminol luminescence, single point. FAD-linked sulfhydryl oxidase ALR (Homo sapiens), P55789. purified ALR, DTT oxidation. inhibition, % (concentration not given with the values). 3.8% of 290,000 active. AID 485317, 2010;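 active = mean replicate inhibition above about 79%, with every replicate also reaching it, limit read from the data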
# * = called active by the depositor; / = no result shown. Many of the other results were omitted from the sample, so hits are more common in it than they were.
SMILES,ERp5 block,PDI inh,ARNT-TACC3 inh,CendR NRP1 mod,PglD DTNB,ALR H2O2 inh
COc1cc(/C=C2\SC(=O)N(Cc3ccc(F)cc3)C2=O)cc([N+](=O)[O-])c1O,9.6,-8.0,-1.1,19.5,/,/
Cc1ccc(-n2ncc3c2CCCC3NC(=O)c2ocnc2C)cc1C (stereo unspecified),-9.9,1.8,-6.9,10.7,0.9,-9.3
CC(OC(=O)C1=COCCO1)C(=O)Nc1cc(S(=O)(=O)N2CCCCC2)ccc1Cl (stereo unspecified),4.5,0.0,-0.3,22.7*,-4.6,-8.0
COC(=O)c1ccc(C)c(NC(=O)COC(=O)C2CC3CCCC(C2)C3=O)c1 (stereo unspecified),4.7,1.6,1.6,5.2,-7.0,/
NS(=O)(=O)c1ccc(CCNC(=O)CSc2ccc([N+](=O)[O-])cc2)cc1,4.8,-6.8,-1.7,-3.0,1.3,2.6
Cc1ccc(-c2ccc3c(c2)O[C@H](CN(C)C(=O)C2CC2)[C@@H](C)CN([C@@H](C)CO)S3(=O)=O)cc1,-1.6,/,2.7,/,5.6,/
CCc1cc2c(Nc3ccc(O)cc3)nc(C)nc2s1,1.7,5.0,28.8,0.5,1.1,99.6*
c1ccc2sc(-c3ccncc3)nc2c1,6.4,6.0,-2.8,-0.8,/,-4.9
C=C(C)Cn1c(N)cc(=O)nc1SCC(=O)Nc1cccc(C(F)(F)F)c1,3.2,-1.3,-8.5,6.4,-2.9,97.2*
COc1ccc2c3c([nH]c2c1)[C@H](CO)N(Cc1ccncc1)CC31CN(Cc2ccc(-c3ccccn3)cc2)C1,2.1,/,/,/,/,/
Oc1ccc(C=Nc2ccccc2-c2nc3ccccc3[nH]2)c(O)c1,-1.5,8.8,5.0,-11.5,-4.2,82.1*
O=C(N/N=C/c1ccccc1O)c1ccncc1,-4.5,-12.7,66.4*,-6.4,-6.2,-1.8
COc1ccc(S(=O)(=O)Nc2ccc3c(c2)C(=O)N([C@@H](C)CO)C[C@H](C)[C@H](CN(C)C(=O)NC2CCCCC2)OCCCC[C@H](C)O3)cc1,4.0,/,-1.3,/,-0.6,/
Oc1ccc(/C=N/Nc2ccc(Cl)nn2)cc1O,-2.1,-0.8,35.1,13.5,/,99.5*
O=C([C@H]1[C@H](CO)[C@H]2Cn3c(cccc3=O)[C@H]2N1CC1CCCCC1)N1CCOCC1,5.3,/,/,/,/,/
Cc1cnc(CNc2nc3cc(-c4ccccc4C)sc3c(=O)n2C)cn1,-0.3,-79.8,/,28.2*,-2.9,/
O=C(O)/C=C/C(=O)Nc1ccc2c(c1)C(=O)c1ccccc1C2=O,-0.8,0.7,47.6*,-7.9,/,96.7*
Nc1ccc(O)c(-c2nc3ccccc3s2)c1,/,-2.8,0.1,-27.6,-0.3,-7.5
O=C(CCN1CCCCC1)NCC[C@@H]1CC[C@@H](NC(=O)C2CCOCC2)[C@H](CO)O1,4.4,/,-9.0,/,4.0,/
COc1ccc(CSC2=NCCN2)cc1Cl,/,0.4,2.1,5.6,1.2,100.2*
O=C(CSc1ccc(-c2ccccc2)nn1)c1cccs1,4.9,-1.8,-8.4,4.3,/,91.9*
CCCC(=O)Nc1ccc2c(c1)C(=O)N(C)C[C@@H](OC)[C@@H](C)CN(Cc1cncnc1)[C@H](C)CO2,0.9,/,-7.2,/,2.8,/
CCCc1cn(S(=O)(=O)c2ccc(OC)cc2OC)nc1N,-0.1,6.7,3.7,-0.1,-8.1,98.0*
CC(C)(C)c1ccc(S(=O)(=O)N2CCN(c3ncccn3)CC2)cc1,2.6,8.8,/,26.9*,1.5,-3.4
